Screens as filed in PubChem BioAssay.
Sampled rows, rich in hits. Any-hit rate of the full collection: about 21%.
TDP1 cell CPT – DT40-hTDP1 cell growth loss with CPT; Potency, µM (doses to about 46.2 µM), actives largely listed as inhibitors; chicken DT40 Tdp1-/-;hTDP1 cells + 20 nM CPT, ATP luminescence, 48 h; actives 12% (n = 420,000); also: nearly all actives have a fitted effect of over 55% in size
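Cell growth measured by CellTiter-Glo luminescence after a minimum 48 h, 37 C compound exposure with 20 nM CPT in Tdp1-knockout DT40 cells stably expressing hTDP1, seeded 400/well; qHTS titration format.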
ELG1 repair inh – ELG1-dependent DNA repair inhibition; HEK293T ELG1-luciferase reporter, luminescence, 16 h; DNA damage induced by 5-fluorouridine; Potency, µM (titrated, usually from 46.1 µM), hits mostly inhibitors; actives 2.3% (n = 330,000); also: nearly all actives have a fitted effect of over 55% in size
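Step one: seed 2,000 cells per well. Step two: pin-transfer compound or DMSO alongside 5-fluorouridine. Step three: incubate 16 hr, 37 °C, 5% CO2. Step four: add ONE-Glo, wait 30 min, read luminescence.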
IL-1B inflam inh – blocks inflammasome-driven IL-1 beta release; THP-1 LPS/ATP IL-1B secretion, AlphaLISA, 16 h; hits give low values; activity change, % at 57.5 µM; actives 4.7% (n = 360,000); in the data active = activity change below about -50%; inconclusive = mostly about -30% to -49%
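Secreted IL-1B measured by AlphaLISA bead assay after 16 h compound exposure of THP-1 cells; compounds (final up to 57.5 uM) added 1 h before LPS (250 ng/mL) and ATP (1.25 mM) stimulation; lower signal means less secretion.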
VP16 counter – Gal4-VP16 reporter inhibition counter-screen. Drosophila S2 Gal4-VP16 UAS-luciferase, luminescence, 20 h. AID 2546. actives 3.5% (n = 310,000). Potency, µM (doses to about 53.6 µM), usual class: inhibitors;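 also: Gal4-VP16 expression switched on by copper sulfate through the metallothionein promoter; nearly all actives have a fitted effect of over 50% in size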
DT40 TDP1 no CPT – qHTS for Inhibitors of human tyrosyl-DNA phosphodiesterase 1 (TDP1): qHTS in cells in absence of CPT | DT40 Tdp1-/- hTDP1 cells, no CPT, ATP luminescence, 48 h | Potency, µM (titrated, usually from 46.2 µM), hits mostly inhibitors | actives 15% (n = 420,000) | AID 686978, 2013; also: nearly all actives have a fitted effect of over 55% in size
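Luminescent ATP content (CellTiter-Glo) served as the growth readout. Knockout chicken DT40 cells expressing human TDP1 were exposed to compounds without camptothecin for a minimum 48 hr at 37 °C.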
RORgamma inh – blocks mouse ROR gamma transcriptional activity | actives 5.4% (n = 310,000) | Drosophila S2 Gal4-RORgamma UAS-luciferase reporter, 20 h | Potency, µM (top dose mostly 53.6 µM), usual class: inhibitors | AID 2551 | P51450; also: nearly all actives have a fitted effect of over 60% in size
Target sequence (P51450 whole entry, looked up, the tested form may be a part): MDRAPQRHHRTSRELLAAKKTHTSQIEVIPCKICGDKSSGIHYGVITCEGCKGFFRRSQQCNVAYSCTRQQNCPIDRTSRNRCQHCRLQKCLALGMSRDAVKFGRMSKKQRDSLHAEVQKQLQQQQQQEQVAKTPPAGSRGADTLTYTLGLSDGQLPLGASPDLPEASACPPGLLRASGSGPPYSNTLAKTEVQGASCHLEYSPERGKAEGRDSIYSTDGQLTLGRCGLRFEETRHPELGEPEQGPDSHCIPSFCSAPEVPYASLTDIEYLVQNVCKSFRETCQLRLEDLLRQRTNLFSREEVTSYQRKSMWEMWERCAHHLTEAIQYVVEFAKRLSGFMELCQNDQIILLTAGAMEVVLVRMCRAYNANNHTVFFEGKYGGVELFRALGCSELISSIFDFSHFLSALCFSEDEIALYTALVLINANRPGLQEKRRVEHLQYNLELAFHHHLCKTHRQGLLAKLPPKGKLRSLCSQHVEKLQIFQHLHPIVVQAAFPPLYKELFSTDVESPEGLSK
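Compounds are pin-transferred onto Drosophila Schneider cells expressing a copper-inducible Gal4–ROR gamma transactivation domain fusion. After 1 hr, copper sulfate is added to 700 uM final; luciferase is read 20 hr later.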
A number is an active result; – = inactive; ? = inconclusive; · = no result given; ! = not active in a repeat; [ ] = another dose, or the depositor's remark. Unless noted, calls follow the shape of the dose curve; as a rule, active = well fitted curve in the direction sought with a large enough effect; inconclusive = small, poorly fitted or top-dose-only effect, or another doubt; inactive = no such curve, though single readings can be large; an effect the other way counts as inactive or inconclusive.

SMILES | TDP1 cell CPT | ELG1 repair inh | IL-1B inflam inh | VP16 counter | DT40 TDP1 no CPT | RORgamma inh
CC(C)(C)N(Cc1ccccc1)C(=O)COC(=O)c1ccccc1SCC(=O)N1CCCC1 | ? | ? | -52 | · | ? | ·
Cc1nnc(SCc2ccccc2CSc2nnc(C)s2)s1 | – | – | – | – | ? | –
Cc1ccc(-n2ncc(C(=O)Nc3ccc4c(c3)OCCO4)c2C2CCN(C(=O)OC(C)(C)C)CC2)cc1 | 20.6µM | · | · | · | 20.6µM | ·
Cn1c(=O)c2c(SCC(=O)Nc3ccc4c(c3)OCCO4)nc(CC(C)(C)C)nc2n(C)c1=O | 26µM | – | – | – | ? | –
CC(=O)c1ccc(NC(=S)NNC(=O)NC2CCCCC2)cc1 | – | – | – | ? | – | ?
CCCC[C@@H]1C[C@H]1C(NC(=O)c1ccccc1)c1ccc(-c2ccccc2)cc1 (stereo partly specified) | · | · | · | – | · | –
O=C(NCC1CC1)C1(C(F)(F)F)CC(CCc2ccccc2)CCCO1 (stereo unspecified) | 21µM | · | – | – | 21µM | –
C[C@@H]1CN([C@H](C)CO)C(=O)CCCn2nncc2CO[C@@H]1CN(C)C(=O)c1cc(-c2ccccc2)on1 | – | · | – | · | ? | ·
CCOC(=O)Cc1cnc(NC(=O)NC(C(=O)OCC)(c2ccccc2)C(F)(F)F)s1 (stereo unspecified) | – | – | – | – | – | –
O=S(=O)(NCCC1=CCCCC1)c1cccc(Br)c1 | ? | – | – | · | 18.4µM | ·
Cc1cccc(OCC(=O)NCc2ccc(F)cc2)c1 | – | – | – | – | – | –
COc1c2ccc(C(=O)NCCCCc3ccccc3)cc2nn1C | – | – | – | – | – | –
COc1cc(NS(=O)(=O)c2cnc(N)nc2)cc(OC)c1 | – | · | · | · | – | ·
NS(=O)(=O)OCC1CCCCC1 | – | – | – | – | – | –
CCC[C@@H](CN1CCC[C@H]1CN1C(N)=NC[C@@H]1Cc1ccccc1)N1C[C@@H](Cc2ccccc2)N(CCCC2CCCC2)C1=N | ? | – | -83 | · | ? | ·
COc1ccc(C(=O)/C=C/C(=O)N(CC(=O)NCCC(C)C)Cc2cccs2)c(O)c1 | 1.84µM | ? | -87.6 | ? | ? | ?
COc1ccc(/C=N/NC(=O)c2ccc(F)cc2)cc1CN1CCc2cc(OC)c(OC)cc2C1C (stereo unspecified) | ? | 21µM | -59 | – | 18µM | –
Cc1ccc(C)c(NC(=S)NC(C)C(c2ccccc2)N2CCN(C)CC2)c1 (stereo unspecified) | ? | – | -62 | – | ? | 13µM
CCOC(=O)C1(C)CCN1C(=O)c1ccc(Cl)nc1 (stereo unspecified) | – | · | – | · | – | ·
Cc1nc(S(=O)(=O)N(C)c2ccccc2)c(C#N)c(C)c1Cl | 23µM | 23µM | ? | – | 23µM | –
Nc1nc2ccccc2cc1-c1cccs1 | – | ? | – | – | – | –
CC(=O)NC(Cc1c[nH]c2ccccc12)C(=O)Nc1ccc2c(c1)OCO2 (stereo unspecified) | – | ? | – | – | – | –
COc1cccc(NC(=O)CCNS(=O)(=O)c2ccc3c(c2)CCCC(=O)N3)c1 | – | · | · | · | – | ·
CS(=O)(=O)n1nc(-c2ccco2)nc1NCc1ccccc1Cl | ? | · | · | · | 18µM | ·
CC(=O)OC[C@H]1O[C@@H](O/N=C\[C@@H](C)[C@H](OCc2ccccc2)C(C)C)[C@H](OC(C)=O)[C@@H](OC(C)=O)[C@H]1OC(C)=O | · | · | · | –[10 µM] | · | –[10 µM]
SMILES | TDP1 cell CPT | ELG1 repair inh | IL-1B inflam inh | VP16 counter | DT40 TDP1 no CPT | RORgamma inh
CC(=O)c1cccc(NC(=O)CN(C)S(=O)(=O)c2ccc3c(c2)CC(C)N3C(C)=O)c1 (stereo unspecified) | ? | – | – | ? | ? | –
Cc1[nH]n(-c2ncc(-c3ccccc3)s2)c(=O)c1C(c1ccc(Br)cc1)C(C#N)C#N (stereo unspecified) | ? | ? | -64 | 13µM | ? | 11µM
CN(C)c1ccc(/C=C/c2ccc3ccccc3n2)cc1 | 18µM | ? | – | 2.8µM | 12µM | 4µM
CCOc1ccc(CNC(=O)C2CCN(C(=O)N3CC(CC)Oc4ccccc43)CC2)cc1 (stereo unspecified) | 15µM | · | · | · | 23µM | ·
O=C(Cn1cc2c(n1)CCCC2)NCCCN1CCN(c2ccccc2F)CC1 | ? | – | – | – | ? | –
CC1(C)C2CCC(C2)C1(C)NC(=O)CNC1CCCCC1 (stereo unspecified) | ? | – | ? | – | 10.3µM | –
CN1C(=O)/C(=C/c2ccccc2OCc2cccc(F)c2)N(C)C1=S | ? | – | – | – | ? | –
CN(C)c1ccc(/C=C/c2ccc3cc(F)ccc3n2)cc1 | ? | · | · | · | 10µM | ·
Cc1nc(NC(=O)CC(C)C)sc1-c1csc(Nc2ccc(Cl)cc2Cl)n1 | ? | 14.6µM | – | – | 18.4µM | –
COc1ccc(OC)c(N(CC(=O)NC2CCCCCC2)S(=O)(=O)c2ccc(C)cc2)c1 | 23µM | – | – | – | 23µM | –
CC(C)C(=O)N1CCN(c2ccc(NC(=O)c3ccc([N+](=O)[O-])o3)cc2)CC1 | 2.06µM | ? | -104.0 | ? | 11.6µM | –
Cc1nnc(N/N=C/c2ccc(O)c([N+](=O)[O-])c2)[nH]c1=O | – | – | – | – | – | –
Cc1cc(-c2ccc(C)c(S(=O)(=O)NCCC(C)N3CCCCCC3)c2)on1 (stereo unspecified) | – | – | – | – | – | –
Cc1cccc(OCC(=O)OCc2cc(=O)n3nc(C4CC4)sc3n2)c1 | – | · | · | · | – | ·
Cc1ccc(C(=O)CC(c2cccs2)S(=O)(=O)c2ccc(C)cc2)cc1 (stereo unspecified) | ? | ? | – | – | 14.6µM | –[10 µM]
CC(C)CNC(=S)NNC(=O)CC(C)O (stereo unspecified) | – | – | – | – | – | –
Cc1n[nH]c(C)c1CCc1nc2c3ccccc3nc(SCC(N)=O)n2n1 | – | 23µM | – | – | – | –
CCOc1ncccc1C(=O)Nc1cccc(C(=O)Nc2cccc(S(=O)(=O)CCO)c2)c1 | ? | ? | ? | ? | 7.31µM | –
CCOc1ccccc1N1C(=O)c2ccccc2N/C1=C\N1CCN(C(=O)c2ccco2)CC1 | – | · | · | · | ? | ·
N#Cc1ccccc1OCC(=O)Nc1ccc(S(=O)(=O)N2CCOCC2)cc1 | – | – | – | · | ? | ·
O=C1CCC(C(=O)N2CCCCCC2)CN1Cc1cccc(C(F)(F)F)c1 (stereo unspecified) | – | – | – | – | – | –
CC(=O)c1ccc(NC(=O)CSc2cn[nH]n2)cc1 | – | – | – | – | – | –
COc1ccc(NC(=O)CSc2nc3ccccc3nc2N2CCCC2)c(OC)c1 | ? | – | – | – | ? | –
O=C(NCC12CC3CC(CC(C3)C1)C2)c1nn2c(c1Cl)NC(c1ccco1)CC2C(F)(F)F (stereo unspecified) | ? | ? | – | 14µM | ? | ?
